Screening data as filed in PubChem.
Pf growth 48h = inhibits P. falciparum growth in the first generation, 48 h. P. falciparum luciferase growth in erythrocytes, 48 h. Potency, µM (series often up to 28.7 µM), inactives show at the top dose activity change, negative = inhibition, usual class: inhibitors. 310,000 tested, 5.9% active; further: potency means the concentration at half of the fitted maximal effect
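A one-generation exposure of luciferase-tagged malaria parasites in RPMI 1640/Albumax erythrocyte culture, 37 C and 5% CO2. Inhibition is inferred from decreased luminescence after adding detection reagent.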
HCMV inh = blocks human cytomegalovirus replication | HFF cells, HCMV-luciferase reporter, 72 h; hits give low values | activity change, negative = inhibition, % at 57.5 µM | 410,000 tested, 4.5% active | AID 1259415; in the data active means activity change below about -60%; inconclusive means no clear call, values can overlap the other calls; inactive means above about -39%
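Screen run at 2 compound doses on HFFs infected with reporter HCMV, MOI 1 PFU/cell. Luciferase activity from cell lysates at 72 h post infection gave inhibition relative to buffer-only and Salinomycin wells.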
Lassa entry inh = Lassa virus entry inhibition; Lassa virus pseudotype entry inhibition, cell reporter; Potency, µM (doses to about 37.9 µM), inactives show at the top dose activity change, negative = inhibition, actives largely listed as inhibitors; 300,000 tested, 1.2% active; calls by dose curve; tested in HEK293 cells; further: potency means the concentration at half of the fitted maximal effect; nearly all actives have a fitted effect of over 50% in size
MARV entry inh = Marburg virus entry inhibition; Potency, µM (series often up to 37.8 µM), for the others: at the highest dose activity change, negative = inhibition, actives largely listed as inhibitors; 300,000 tested, 1.8% active; Marburg virus pseudotyped entry inhibition, cell reporter; AID 540276; calls by dose curve; tested in HEK293 cells; further: potency means the concentration at half of the fitted maximal effect
Pf growth 96h = P. falciparum growth inhibition at 96 hours; 320,000 tested, 6.9% active; Potency, µM (titrated, usually from 28.7 µM), without a hit: at the top dose activity change, negative = inhibition, usual class: inhibitors; P. falciparum luciferase reporter growth, 96 h; AID 504834; further: potency means the concentration at half of the fitted maximal effect
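Luminescence readout: decreased luciferase signal marks inhibited growth of reporter-expressing P. falciparum in infected red cells (2% hematocrit, 0.05% parasitemia final), exposed to compound two generations (96 h, 37 C, 5% CO2).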
HCV inh = inhibitors of hepatitis C virus infection. Huh7.5.1 HCVcc-Cre infection, luciferase reporter, 44 h. Potency, µM (highest dose often 41.8 µM), without a hit: at the highest dose activity change, negative = inhibition, actives largely listed as inhibitors. 340,000 tested, 3.4% active. AID 651820; further: potency means the concentration at half of the fitted maximal effect
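Cells (1,000/well) were plated 4 h before compound, then infected with HCVcc-Cre virus (~0.5 moi). After 44 h further culture, infection was read as luciferase luminescence following a 15 min substrate incubation at room temperature.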
Starred values were filed as active, the others as inactive; [ ] = dose if it differs, or a comment. In the library only some 14% were active in any assay of this set; here they are far more common. Unless noted, the call rests on the fitted dose curve; in most records, active means well fitted inhibition curve with a large enough effect; inconclusive means small, poorly fitted or top-dose-only effect, or another doubt; inactive means no such curve, though single readings can be large or run the other way. On the % scale 0 is the no-effect control and ±100 the full control effect.

`CCCCOc1ccc(-c2nnn(CCC(=O)N3CCOCC3)n2)cc1` gave Pf growth 48h 67%, HCMV inh -8, Lassa entry inh -1%, MARV entry inh 3%, Pf growth 96h 9.3µM* and HCV inh -29%.
For Cc1ccc2c(C)nc(/N=C(\N)NC(=O)N3c4ccccc4Sc4ccccc43)nc2c1 the results were Pf growth 48h 13µM*, HCMV inh inconclusive, Lassa entry inh 9%, MARV entry inh inconclusive, Pf growth 96h -103% and HCV inh inconclusive.
Screening NC(=O)c1cc([N+](=O)[O-])ccc1NCc1cnccn1 returned Pf growth 48h -28%, HCMV inh 3, Pf growth 96h 0% and HCV inh 50%.
For COc1ccc(NC(=O)CC2C(=O)N(Cc3cccs3)C(=S)N2C(C)C)cc1 (stereo not drawn) the results were Pf growth 48h 2.6µM*, HCMV inh -36, Lassa entry inh 4%, MARV entry inh inconclusive, Pf growth 96h 29%[5.75 µM] and HCV inh 32%.
`O=C1CCCC2=C1[C@H]1O[C@](CCCCN3C(=O)c4ccccc4C3=O)(Cc3c1ccc1ccccc31)O2` gave MARV entry inh -23%[14.2 µM].
`Cc1cccc(C)c1NC(=S)NCCc1ccc(O)c(O)c1` gave Pf growth 48h 10µM*, HCMV inh -24, Lassa entry inh 1%, MARV entry inh -7%, Pf growth 96h -20% and HCV inh inconclusive.
For O=C(CCN1C(=O)/C(=C\c2cccs2)SC1=S)Nc1ccc(C(=O)O)cc1 the results were Pf growth 48h -2%, HCMV inh -21, Pf growth 96h inconclusive and HCV inh 9%.
For CC(C)(C)OC(=O)N1CCC[C@H]1c1nnc(SCc2c(Cl)cccc2Cl)o1 the results were Pf growth 48h 9.3µM*, HCMV inh 38, Lassa entry inh -14%, MARV entry inh -29%, Pf growth 96h inconclusive and HCV inh -7%.
Cc1ccc(C)c(N=Nc2ccc(O)c3ncccc23)c1 was read as Pf growth 48h 2.1µM*, HCMV inh -84*, Pf growth 96h inconclusive and HCV inh 6.3µM*.
Cn1c(=O)c2cc(NC(=O)NCCc3cccs3)ccc2n1C/C=C/c1ccccc1 was read as HCMV inh 30.
For COc1ccc(C)cc1NC(=O)CCNS(=O)(=O)c1cccc2nonc12 the results were Pf growth 48h 0%, HCMV inh -6, Lassa entry inh 15%, MARV entry inh 2%[46.1 µM], Pf growth 96h 21% and HCV inh -9%.
Screening CC(=O)c1ccc(N2CCN(C(=S)Nc3cc(C)ccc3C)CC2)cc1 returned Pf growth 48h 10µM*, HCMV inh -6, Lassa entry inh 14%, MARV entry inh 21%, Pf growth 96h inconclusive and HCV inh 5%.
Screening O=C(O)CSc1cc(NS(=O)(=O)c2cccc([N+](=O)[O-])c2)c2ccccc2c1O returned Pf growth 48h 10µM*, HCMV inh 0, Pf growth 96h inconclusive and HCV inh 11µM*.
For CN(C)C=Nc1c(I)cc(I)c(CCC(=O)O)c1I the results were Pf growth 48h 1%, HCMV inh -7 and Pf growth 96h 5%.
For CN1CCc2c(c3ccccc3n2Cc2ccccc2)C1 the results were Pf growth 48h -7%[12.8 µM], HCMV inh -38, Pf growth 96h inconclusive and HCV inh -28%.
Cc1cccc(/C=N/Nc2cc(N3CCOCC3)nc(N3CCOCC3)n2)c1 was read as Pf growth 48h inconclusive, HCMV inh -15, Lassa entry inh inconclusive, MARV entry inh 1.4µM*, Pf growth 96h inconclusive and HCV inh 6.3µM*.
Screening COc1ccc(C(=O)N2CCC2(C)C(=O)NC(C)C)cc1 (stereo not drawn) returned HCMV inh -18.
O=C(NNC(=O)C(c1ccccc1)c1ccccc1)c1ccccn1 was read as Pf growth 48h 3.7µM*, HCMV inh -97*, Lassa entry inh inconclusive, MARV entry inh 4.6µM*, Pf growth 96h 2.6µM* and HCV inh 6.3µM*.
CCOc1ccc(N(CC(=O)Nc2cccc(OC)c2)S(=O)(=O)c2c(C)noc2C)cc1 was read as Pf growth 48h inconclusive, HCMV inh -62*, MARV entry inh 3%, Pf growth 96h 0.83µM* and HCV inh inconclusive.
`N#Cc1ccc(Nc2nn3c(=O)c4ccccc4nc3s2)cc1` gave Pf growth 48h 11% and Pf growth 96h 3%.
`Cc1ccc(C(=O)N2CCN3C(=O)c4ccccc4C23c2ccccc2)cc1` (stereo not drawn) gave Pf growth 48h inconclusive, HCMV inh 1, Lassa entry inh -1%, MARV entry inh 7%[46.1 µM], Pf growth 96h inconclusive and HCV inh -1%.
Cc1nc2ccccc2nc1OCC(=O)Nc1cc(C(F)(F)F)ccc1N1CCOCC1 was read as Pf growth 48h 12µM*, HCMV inh 39, Lassa entry inh 2%, MARV entry inh 3%, Pf growth 96h 6% and HCV inh inconclusive.
CCC1=C(OC(=O)N(CC)CC)N2C(=O)OC(=NCc3ccccc3)[C@]2(C)[C@H]2C1=CC[C@H]1C(=O)N(CC(=O)OC)C(=O)[C@H]12 was read as Pf growth 48h 8.3µM*, HCMV inh -62*, Pf growth 96h 9.3µM* and HCV inh 4%.
CCCCC(=O)Nc1nc(C)c(-c2csc(Nc3cc(Cl)ccc3OC)n2)s1 was read as Pf growth 48h 8.3µM*, HCMV inh 34, Pf growth 96h 4.7µM* and HCV inh -28%.
For CCOC(=O)c1cccc(Nc2cc(C)nc(C)n2)c1 the results were HCMV inh 9, Lassa entry inh 5%[46.1 µM] and MARV entry inh 2%[46.1 µM].
`COC(=O)C1=C(CSc2nc3c(cc2C#N)CN(C)CC3)OC(N)=C(C#N)C1c1ccc(F)cc1` (stereo not drawn) gave Pf growth 48h 9.3µM*, HCMV inh 16, Lassa entry inh 6%, MARV entry inh -30%, Pf growth 96h inconclusive and HCV inh inconclusive.
`c1cncc(-c2nnc3sc(C4CCCCC4)nn23)c1` gave Pf growth 48h inconclusive, HCMV inh -26, Lassa entry inh -20%, MARV entry inh -1% and HCV inh -3%.
For Cc1cccc(OCC(=O)Nc2cccc3cccnc23)c1C the results were HCMV inh -3, Lassa entry inh 13%[46.1 µM] and MARV entry inh 4%[46.1 µM].
